The target in test [1] is Lysosomal acid glucosylceramidase (Homo sapiens) (UniProt P04062). The experiment in a line: Glucocerebrosidase-p2 (AID 348; in the data active = potency below about 10 µM; note: potency is the fitted concentration of half-maximal effect). The settings on record: purified GBA, blue fluorogenic substrate, 40 min. The gist of the method: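 Compounds titrated from 0.6 nM upwards against 0.2 nM enzyme in pH 5.9 citric acid/KH2PO4, taurocholate, tween-20; blue fluorogenic substrate 80 uM, 40 min room temperature, stopped and read Ex 365/Em 440 for AC50.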

Test [2] in a line: AP1 Signaling Pathway (AID 357; active = well fitted curve in either direction with a large enough effect, not every such curve was filed as active;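 note: ME-180 reporter cells stimulated with EGF at its EC50 level; % is set by controls: 0 for no effect and ±100 for the full control effect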). The settings on record: ME-180 AP-1-bla reporter, EGF-induced, beta-lactamase ratio, 5 h; at 7.69 µM (top of the series) unless noted. The gist of the method: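 In this screen, ME-180 cells in Opti-MEM with 0.5% dialyzed FBS received EC50 EGF and compound titrations for 5 h. AP-1 reporter beta-lactamase was detected via CCF4 ratio, giving AC50 for positive and negative modulators.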

Test [3] in a line: NFAT Signaling Pathway (AID 444; active = well fitted curve in either direction with a large enough effect, not every such curve was filed as active;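 note: carbachol stimulus at about its EC50 of 1 µM final; % is set by controls: 0 for no effect and ±100 for the full control effect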). As to conditions: Jurkat NFAT-bla M1, carbachol, beta-lactamase ratio, 5 h; at 7.69 µM (top of the series) unless noted. The gist of the method: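 Jurkat cells carrying an NFAT-driven β-lactamase reporter and co-transfected muscarinic M1 receptor were treated with compound plus carbachol (1 uM final, an EC50 level) for 5 h at 37 °C. CCF4 loading followed for 1 h at RT; 460/530 nm ratio gave %activity.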

A short description of test [4]: Stat Signaling Pathway (AID 446; active = well fitted curve in either direction with a large enough effect, not every such curve was filed as active;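 note: ME-180 cervical cancer cells given 40 pM IL-6 alongside compound; SIE-controlled beta-lactamase reporter measured as 460/530 nm FRET emission ratio; % is set by controls: 0 for no effect and ±100 for the full control effect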). As to conditions: ME-180 SIE beta-lactamase reporter, IL-6 stimulated, 5 h; at 7.69 µM (top of the series) unless noted. The gist of the method: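 ME-180 SIE-bla cells; overnight plating; cpd + IL-6 40 pM, 5 h, 37 C; LiveBLAzer 2.5 h RT; 460/530 nm emission ratio. Normalized to 300 pM IL-6 and 125 nM JAK inhibitor controls.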
The target of test [5] is Glucocorticoid receptor (Homo sapiens) (UniProt P04150). The test is described as follows: GR-GFP Redistribution (AID 450;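 active = compounds whose dose series gives a full or clear partial fitted curve of increased nuclear translocation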; note: potency is the fitted concentration of half-maximal effect). The settings on record: U2OS GR-GFP nuclear translocation, laser cytometry, 2 h.
Test [6] shares this target. The test is described as follows: GR-EFC Redistribution (AID 451; calls by dose curve; note: potency is the fitted concentration of half-maximal effect). As to conditions: CHO-K1 GR-EFC translocation, beta-gal luminescence, 2 h. The gist of the method:
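CHO-K1 cells stably expressing nuclear-localized β-gal enzyme acceptor and GR fused C-terminally to the enzyme donor fragment; ligand-driven nuclear translocation restores β-gal by complementation. Compounds titrated up to 46 uM final, 2 h at 37 °C; luminescence read.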

For test [7], the target named is Mitogen-activated protein kinase 10 (Mus musculus) (UniProt Q61831). The test is described as follows: JNK3 AlphaScreen Assay (AID 530; active = well fitted curve in either direction with a large enough effect, not every such curve was filed as active;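 note: kinase came from lysate of stimulated human HepG2 cells; signal reports phosphorylation of biotinylated GST-cJun 1-79 at Ser73 with 10 µM ATP; % is set by controls: 0 for no effect and ±100 for the full control effect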). The settings on record: JNK3 lysate, c-Jun phosphorylation; series mostly up to 57.1 µM. The gist of the method:
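JNK3 came from HepG2 lysates pre-activated with IL-1beta and TNF-alpha and phosphorylated biotinylated GST-cJun (1-79) at 10 uM ATP, pH 7.6, room temperature. Compounds were titrated. AlphaScreen signal used anti-phospho-cJun (Ser73) antibody.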

Test [8] deals with 3',5'-cyclic-AMP phosphodiesterase 4B (Homo sapiens) (UniProt Q07343). The experiment in a line: qHTS Assay for Inhibitors of PDE-IV (AID 607; active = well fitted activation curve with a large enough effect in the main read-out, with a control signal flat, not every such curve was filed as active; note: % of control where 0% means no effect). The settings on record: HEK293 ACTOne CNG channel cells, membrane potential fluorescence; series mostly up to 22.9 µM. The gist of the method: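 ACTOne HEK293 cells carry a modified cAMP-gated CNG channel and express endogenous PDE4; plated 1000 cells/well, compounds up to 22.9 uM final. Membrane-potential dye fluorescence (ex 535/em 590) was read; parental cells received 10 uM forskolin + 100 uM RO 20-1724.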
(Quantitative high-throughput screening tests each substance at several concentrations.)

Test [9] is described as follows: qHTS Assay for Lipid Storage Modulators (AID 1519; calls by dose curve). As to conditions: Drosophila S3 cells, BODIPY lipid droplet/cell ratio, laser cytometry, cells loaded with oleic acid; for activity change, negative = inhibition: at 57.5 µM (top of the series). The gist of the method: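 Cells seeded at 5,000 per well were treated with compounds over a concentration series and loaded with oleic acid (400 uM, as added). Lipid droplet fluorescence (488 nm excitation, 500-530 nm channel) was read by laser-scanning cytometry and normalized to 20 uM Triacsin C.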

Test [10] has as its target Dual specificity protein kinase CLK4 (Homo sapiens) (UniProt Q9HAZ1). The experiment in a line: qHTS Assay for Inhibitors of CDC-like Kinase 4 (Kinase-Glo Assay) (AID 1770). Note: % is set by controls: 0 for no effect and ±100 for the full control effect; nearly all actives have a fitted effect of over 65% in size. As to conditions: recombinant Clk4, Kinase-Glo ATP depletion luminescence; series mostly up to 66.7 µM. The gist of the method:
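Substrate mix (RS peptide 100 uM, ATP 1 uM) dispensed, compound pinned in, then Clk4 added to 25 nM final. Incubated 4.5 h at RT; Kinase-Glo reagent added, luminescence read after 5 min.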

Test [11] shares this target. The test is described as follows: qHTS Assay for Inhibitors of CDC-like Kinase 4 (ADP-Glo Assay) (AID 1771). Note: % is set by controls: 0 for no effect and ±100 for the full control effect; nearly all actives have a fitted effect of over 70% in size. The settings on record: recombinant CLK4, ADP-Glo luminescence; series mostly up to 80 µM. The gist of the method:
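Clk4 (25 nM) was incubated 1 hr at room temperature with 100 uM RS repeat peptide and 1 uM ATP in buffer with 2 mM MgCl2, 0.5 mM EGTA, 2.5 mM DTT. ADP formed was quantified by ADP-Glo luminescence.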

Test [12] has the same target. The experiment in a line: qHTS Assay for Inhibitors of CDC-like Kinase 4 (ADP-FP Assay) (AID 1795).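 Note: recombinant human CLK4 phosphorylating RS repeat peptide at 1 µM ATP; % is set by controls: 0 for no effect and ±100 for the full control effect; nearly all actives have a fitted effect of over 60% in size.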 The settings on record: Transcreener ADP fluorescence polarization; series mostly up to 50 µM. The gist of the method:
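Clk4 6.25 nM; RS peptide 100 uM; ATP 1 uM; 25 mM Tris pH 7.5, 10 mM MgCl2; 1 h reaction. ADP detected via antibody/orange tracer FP displacement; TG003 positive control.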

Test [13] deals with Ubiquitin carboxyl-terminal hydrolase 1 (Homo sapiens) (UniProt O94782). The experiment in a line: Inhibitors of USP1/UAF1: Pilot qHTS (AID 504865).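 Note: rhodamine fluorescence freed from ubiquitin-rhodamine substrate followed over time; top concentration of the series differs between compounds; % is set by controls: 0 for no effect and ±100 for the full control effect; nearly all actives have a fitted effect of over 35% in size.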 The settings on record: purified USP1/UAF1, Ub-rhodamine cleavage fluorescence; series mostly up to 54.9 µM. The gist of the method: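 In 50mM HEPES pH 7.8 containing 0.5mM EDTA, 1mM TCEP, 0.1 mg/ml BSA and 0.01% Tween-20, 1nM USP1/UAF1 is exposed to compound for 15 min, then Ub-Rho (150nM final) is added and fluorescence is read over time.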

The nature of test [14]: Primary qHTS for small molecule stabilizers of the endoplasmic reticulum resident proteome: Secreted ER Calcium Modulated Protein (SERCaMP) assay (AID 1508630). Note: % is set by controls: 0 for no effect and ±100 for the full control effect. As to conditions: SH-SY5Y GLuc-SERCaMP (Gaussia luciferase released on ER calcium loss) secretion, thapsigargin, luminescence; series mostly up to 38.4 µM. The gist of the method:
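GLuc-SERCaMP-expressing SH-SY5Y cells, pretreated 16 h with compound, are challenged with thapsigargin to empty ER calcium stores; after 4 h, coelenterazine is added directly to the medium and luminescence is imaged.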

In test [15] the target is Cytochrome P450 3A4 (Homo sapiens) (UniProt P08684). The test is described as follows: qHTS Assay for Activators of Cytochrome P450 3A4 (AID 885). Note: nearly all actives have a fitted effect of over 65% in size. As to conditions: recombinant CYP3A4, Luciferin-PPXE luminescence, 60 min; series mostly up to 57.1 µM. The gist of the method: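 20nM CYP3A4 + 25uM Luciferin-PPXE (=KM), 200mM KPO4; cpd 10 min RT; NADPH regen, 60 min RT; stop w/ detection buffer, 20 min; luminescence. Normalized to 57 uM ketoconazole.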

Test [16] is described as follows: qHTS Assay for Identification of Small Molecule Agonists for Hypoxia Response Element Signaling Pathway (AID 914; active = well fitted activation curve with a large enough effect in the signal ratio, with a control signal flat, not every such curve was filed as active; the % refers to the signal ratio; note: % of control where 0% means no effect). The settings on record: ME-180 (cervical carcinoma) HRE-bla reporter, beta-lactamase ratio, CoCl2, 17 h; activation: stronger effect = higher value. The gist of the method:
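HRE-bla ME-180 cells, overnight plating in Opti-MEM with 0.5% dialyzed FBS; cpd titration + EC50 CoCl2, 17 h, 37 degrees Celsius; CCF4 2.5 h RT; 460/530 nm ratio; AC50.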

Where [17] appears, read: measured here: cell count channel max response.
Where [18] appears, read: measured here: lipid channel max response.

Here are results for six compounds from PubChem BioAssay (NCATS).

Inconclusive results are not listed. The source made the active and inactive calls. Unless noted, calls come from the whole dose curve; as a rule, active = well fitted curve in the direction sought with a large enough effect; inconclusive = small, poorly fitted or top-dose-only effect, or another doubt; inactive = no such curve, though single readings can be large; an effect the other way counts as inactive or inconclusive.

Chain of Glucocorticoid receptor (Homo sapiens) (P04150 whole entry, looked up): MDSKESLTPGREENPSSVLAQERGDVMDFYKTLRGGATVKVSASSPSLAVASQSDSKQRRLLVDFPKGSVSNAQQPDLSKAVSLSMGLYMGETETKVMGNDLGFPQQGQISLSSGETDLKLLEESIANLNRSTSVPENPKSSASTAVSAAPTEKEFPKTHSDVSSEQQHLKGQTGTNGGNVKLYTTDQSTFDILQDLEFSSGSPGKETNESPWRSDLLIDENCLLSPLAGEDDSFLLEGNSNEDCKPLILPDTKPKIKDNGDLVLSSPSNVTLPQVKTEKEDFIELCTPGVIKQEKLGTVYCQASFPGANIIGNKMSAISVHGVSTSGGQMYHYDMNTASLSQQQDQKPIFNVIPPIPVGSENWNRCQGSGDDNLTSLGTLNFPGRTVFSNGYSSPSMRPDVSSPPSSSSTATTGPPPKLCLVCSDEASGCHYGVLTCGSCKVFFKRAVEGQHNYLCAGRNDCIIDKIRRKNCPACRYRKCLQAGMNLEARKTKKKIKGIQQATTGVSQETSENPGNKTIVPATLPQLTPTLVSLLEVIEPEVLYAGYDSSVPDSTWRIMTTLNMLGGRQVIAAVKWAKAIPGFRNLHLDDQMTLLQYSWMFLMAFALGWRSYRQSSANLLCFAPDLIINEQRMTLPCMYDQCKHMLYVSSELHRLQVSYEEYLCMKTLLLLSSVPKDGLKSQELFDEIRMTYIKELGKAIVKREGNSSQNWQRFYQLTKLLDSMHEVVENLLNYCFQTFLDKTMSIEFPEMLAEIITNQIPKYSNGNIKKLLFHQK
Chain of 3',5'-cyclic-AMP phosphodiesterase 4B (Homo sapiens) (Q07343 whole entry, looked up): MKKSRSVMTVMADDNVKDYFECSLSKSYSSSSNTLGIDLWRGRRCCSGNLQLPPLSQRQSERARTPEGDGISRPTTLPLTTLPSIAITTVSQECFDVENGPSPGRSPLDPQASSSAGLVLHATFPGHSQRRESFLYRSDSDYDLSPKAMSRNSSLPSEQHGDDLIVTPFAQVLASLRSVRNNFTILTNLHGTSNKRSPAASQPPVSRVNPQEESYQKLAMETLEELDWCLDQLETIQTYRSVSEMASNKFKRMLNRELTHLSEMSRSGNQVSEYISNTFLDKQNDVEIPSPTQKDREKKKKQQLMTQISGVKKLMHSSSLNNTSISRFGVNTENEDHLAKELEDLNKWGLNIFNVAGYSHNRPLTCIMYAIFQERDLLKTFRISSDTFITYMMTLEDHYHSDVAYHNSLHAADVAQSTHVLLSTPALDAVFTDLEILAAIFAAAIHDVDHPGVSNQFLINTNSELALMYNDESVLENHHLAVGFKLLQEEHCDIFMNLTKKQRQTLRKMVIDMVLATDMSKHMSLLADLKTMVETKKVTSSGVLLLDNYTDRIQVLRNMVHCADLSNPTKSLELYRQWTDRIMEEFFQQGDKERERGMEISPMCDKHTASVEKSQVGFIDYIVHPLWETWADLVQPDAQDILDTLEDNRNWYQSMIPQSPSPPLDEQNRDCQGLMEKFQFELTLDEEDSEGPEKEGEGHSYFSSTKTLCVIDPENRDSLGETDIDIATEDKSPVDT
Chain of Ubiquitin carboxyl-terminal hydrolase 1 (Homo sapiens) (O94782 whole entry, looked up): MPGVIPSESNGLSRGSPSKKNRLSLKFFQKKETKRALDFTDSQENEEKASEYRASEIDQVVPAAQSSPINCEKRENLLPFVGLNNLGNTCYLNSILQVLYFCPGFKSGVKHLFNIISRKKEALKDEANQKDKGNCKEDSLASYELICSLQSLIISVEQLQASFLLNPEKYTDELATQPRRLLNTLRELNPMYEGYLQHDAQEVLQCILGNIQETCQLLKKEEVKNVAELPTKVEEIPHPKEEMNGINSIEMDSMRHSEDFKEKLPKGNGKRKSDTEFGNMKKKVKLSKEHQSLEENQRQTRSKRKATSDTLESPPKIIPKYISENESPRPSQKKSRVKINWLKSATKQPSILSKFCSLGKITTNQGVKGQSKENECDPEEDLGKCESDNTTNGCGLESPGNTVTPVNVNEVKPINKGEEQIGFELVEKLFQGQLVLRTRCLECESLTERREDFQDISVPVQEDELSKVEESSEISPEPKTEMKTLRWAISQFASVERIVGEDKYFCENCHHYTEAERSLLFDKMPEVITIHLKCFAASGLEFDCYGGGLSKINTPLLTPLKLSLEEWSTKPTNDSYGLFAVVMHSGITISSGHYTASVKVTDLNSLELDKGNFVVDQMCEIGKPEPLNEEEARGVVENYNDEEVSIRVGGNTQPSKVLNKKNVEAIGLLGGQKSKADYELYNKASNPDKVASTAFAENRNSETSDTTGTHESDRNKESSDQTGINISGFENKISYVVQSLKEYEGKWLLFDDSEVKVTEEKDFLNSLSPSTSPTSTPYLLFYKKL
Chain of Lysosomal acid glucosylceramidase (Homo sapiens) (P04062 whole entry, looked up): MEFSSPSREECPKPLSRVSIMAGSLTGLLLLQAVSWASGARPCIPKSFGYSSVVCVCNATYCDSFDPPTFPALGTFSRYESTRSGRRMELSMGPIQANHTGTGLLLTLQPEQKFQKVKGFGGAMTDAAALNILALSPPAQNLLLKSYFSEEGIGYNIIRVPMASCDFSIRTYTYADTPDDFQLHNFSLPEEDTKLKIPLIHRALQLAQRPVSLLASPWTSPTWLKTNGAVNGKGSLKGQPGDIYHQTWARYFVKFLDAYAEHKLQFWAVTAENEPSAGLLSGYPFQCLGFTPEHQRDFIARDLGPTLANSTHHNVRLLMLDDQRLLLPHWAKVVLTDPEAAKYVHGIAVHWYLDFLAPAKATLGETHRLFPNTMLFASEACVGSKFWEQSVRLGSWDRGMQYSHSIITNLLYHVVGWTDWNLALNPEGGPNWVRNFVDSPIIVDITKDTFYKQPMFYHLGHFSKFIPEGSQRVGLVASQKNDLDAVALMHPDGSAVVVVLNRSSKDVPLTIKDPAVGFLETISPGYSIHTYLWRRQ
Chain of Dual specificity protein kinase CLK4 (Homo sapiens) (Q9HAZ1 whole entry, looked up): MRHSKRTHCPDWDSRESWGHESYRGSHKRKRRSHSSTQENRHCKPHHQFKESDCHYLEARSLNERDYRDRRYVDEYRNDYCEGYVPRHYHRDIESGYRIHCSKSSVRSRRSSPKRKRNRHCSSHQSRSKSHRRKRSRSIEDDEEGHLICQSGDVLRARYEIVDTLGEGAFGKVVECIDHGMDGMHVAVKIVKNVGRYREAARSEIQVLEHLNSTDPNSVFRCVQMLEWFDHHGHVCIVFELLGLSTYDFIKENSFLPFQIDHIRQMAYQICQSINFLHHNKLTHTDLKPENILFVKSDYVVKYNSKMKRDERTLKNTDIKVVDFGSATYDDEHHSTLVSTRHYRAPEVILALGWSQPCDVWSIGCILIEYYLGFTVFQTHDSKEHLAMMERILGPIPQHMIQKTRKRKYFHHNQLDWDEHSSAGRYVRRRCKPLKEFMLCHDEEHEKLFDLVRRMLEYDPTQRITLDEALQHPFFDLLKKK
Chain of Cytochrome P450 3A4 (Homo sapiens) (P08684 whole entry, looked up): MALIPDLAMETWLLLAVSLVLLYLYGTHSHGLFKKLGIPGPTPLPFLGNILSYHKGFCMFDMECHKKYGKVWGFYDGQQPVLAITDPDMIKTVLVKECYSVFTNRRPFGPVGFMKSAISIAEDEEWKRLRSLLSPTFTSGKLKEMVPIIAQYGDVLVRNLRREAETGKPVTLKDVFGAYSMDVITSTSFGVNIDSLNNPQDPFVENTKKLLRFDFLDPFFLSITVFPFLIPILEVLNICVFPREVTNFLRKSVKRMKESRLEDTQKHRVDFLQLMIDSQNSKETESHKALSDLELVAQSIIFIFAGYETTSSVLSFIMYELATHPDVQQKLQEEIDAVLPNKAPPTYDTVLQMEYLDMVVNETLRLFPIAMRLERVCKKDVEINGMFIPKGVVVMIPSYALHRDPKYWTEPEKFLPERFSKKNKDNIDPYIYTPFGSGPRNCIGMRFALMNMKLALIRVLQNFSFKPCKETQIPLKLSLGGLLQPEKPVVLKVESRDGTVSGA

In the case of `COCCn1c(=O)c(-c2cccc(C#N)c2)nc2cnc(OC)nc21`, the Potency in [1] was > 11.4 µM (inactive); in test [5], > 9.22 µM (inactive); in [6], > 46 µM (inactive). Moreover, the activity change, negative = inhibition is -22.4% (inactive) in test [2], 4.96% (inactive) in [3] and 4.12% (inactive) in test [9]. Besides, in test [4], the activity, negative = inhibition was -9.77% (inactive). Moreover, the result in test [7] was inactive. Also, the Potency result in test [8], in test [10], in [11], in test [12], in test [13] and in [14] was “inactive” throughout. Moreover, the max response in test [9] (setting [17]) is 19.6%; in test [9] (setting [18]), 22%.

Regarding `COc1ccc(-c2nc3cnc(Nc4cccc(OC)c4)nc3n(C[C@H]3CCCO3)c2=O)cc1`, the Potency is > 11.4 µM (inactive) in test [1], > 9.22 µM (inactive) in [5] and > 46 µM (inactive) in [6]. For the same compound, the figures for the activity change, negative = inhibition in test [2], in [3] and in [9] were -24.6% (inactive), -19.9% (inactive) and -4.84% (inactive), respectively. Besides, the activity, negative = inhibition in [4] is 16.7% (inactive). For the same compound, in test [7], the compound was called inactive. The Potency entry in test [8], in [15], in test [10], in test [11], in [12] and in test [13] was “inactive” in each case. In [14], the Potency entry is “inactive”. In addition, the results for the max response in [9] (setting [17]) and in [9] (setting [18]) were -7.08% and -12.2%, respectively.

On to `CCNc1ncc2nc(-c3ccc(Cl)cc3)c(=O)n(CCC#N)c2n1`, for which the Potency in test [1] was > 11.4 µM (inactive); in test [6], > 46 µM (inactive). Besides, the activity change, negative = inhibition in [2] is 8.5% (inactive); in [3] it was -14.8% (inactive); in test [9], 8.4% (inactive). The activity, negative = inhibition in test [4] is 14.5% (inactive). For the same compound, the compound was classed as inactive in test [7]. In addition, the Potency entry in test [8], in [10], in test [11], in test [12], in test [13] and in test [14] was “inactive” throughout. For the same compound, the max response in test [9] (setting [17]) came to 15.3%; in test [9] (setting [18]), 24.2%.

With `COc1ncc2nc(-c3ccc(F)cc3)c(=O)n(C3CC3)c2n1`, the Potency was > 11.4 µM (inactive) in test [1], > 9.22 µM (inactive) in [5] and > 46 µM (inactive) in test [6]. Also, the results for the activity change, negative = inhibition in test [2], in [3] and in [9] were -9.24% (inactive), -21.4% (inactive) and 4.43% (inactive), respectively. For the same compound, the activity, negative = inhibition in test [4] is -4.24% (inactive). In [7], the compound was called inactive. Also, the Potency entry in [8], in [10], in test [11], in test [12], in [13] and in [14] was “inactive” in each case. Further, the values for the max response in test [9] (setting [17]) and in [9] (setting [18]) were 16.8% and 19.3%, respectively.

In the case of `Cc1noc(C)c1-c1cc(N2CCNCC2)ncn1`, the values for the Potency in test [1], in test [5] and in test [6] were > 11.4 µM (inactive), > 46 µM (inactive) and > 46 µM (inactive), respectively. The activity change, negative = inhibition in test [2] is -3.92% (inactive); in test [3], 7.79% (inactive); in test [9] it was 5.16% (inactive). In addition, in test [4], the activity, negative = inhibition was 5.3% (inactive). In addition, the call in test [7] was inactive. Moreover, the Potency result in test [8], in [10], in test [11], in test [12], in test [13] and in test [14] was “inactive” throughout. For the same compound, the max response was determined as 1.52% in test [9] (setting [17]) and 8.99% in test [9] (setting [18]).

As for `O=c1c(-c2cc(F)cc(F)c2)nc2cnc(Nc3ccccc3)nc2n1C[C@H]1CCCO1`, the results for the Potency in [1], in test [5] and in [6] were > 11.4 µM (inactive), > 9.22 µM (inactive) and > 46 µM (inactive), respectively. For the same compound, the activity change, negative = inhibition in [2] was -3.83% (inactive); in test [3] it was -13.7% (inactive); in [9] it was -10.6% (inactive). For the same compound, the activity, negative = inhibition in [4] was 1.12% (inactive). In addition, in test [7], the compound was classed as inactive. The Potency entry in test [8], in [10], in test [11], in [12] and in [14] was “inactive” each time. Also, in [16], the activation is -17% (inactive). The max response in [9] (setting [17]) stood at 17.2%; in [9] (setting [18]), 2.07%.
